This excerpt belongs to a sample that is enriched for hits.
RMI FANCM FP = disruptors of RMI1/RMI2 association with MM2 peptide – biochemical, fluorescence polarization, human, primary screen | 0.58% of 70,000 active | RMI core complex (RMI1/RMI2) binding to FANCM MM2 peptide, human | RMI core complex with F-MM2 peptide; hits give low values | FP signal (polarization) at 33 µM; in the data active = FP signal below about 40
An asterisk follows results filed as active; ! = repeats disagree.

SMILES	RMI FANCM FP
COc1cc(C(=O)Nc2ccccc2N2CCCCC2)cc(OC)c1OC	58
CCOC(=O)c1c(C)oc2c1c1c(c3ccccc32)OCN(C2CCCCC2)C1	31*
O=C(c1ccccc1)N1N=C(c2ccc(Cl)cc2)CC1c1ccc(Cl)cc1 (centres undefined)	88
CC(=O)Nc1nnc(-c2ccc3c(c2)OCO3)o1	64
COc1ccc2nc(-c3ccc(Cl)c(NC(=O)c4ccccc4C)c3)cn2n1	33*
COc1cc(N=Cc2ccccc2OC(=O)c2cc(OC)c(OC)c(OC)c2)c(OC)cc1Cl	28*
Cc1cc(Cl)c(Cl)cc1S(=O)(=O)Nc1ccccc1C(=O)O	63
Cc1onc(-c2ccccc2)c1C(=O)NNC(=O)C1CC1	61
COc1ccc(N2CCN(Cc3cc(=O)oc4c3ccc3ccccc34)CC2)cc1	59
Cc1coc2ccccc2c1=O	63
C(=N/Nc1ncnc2c1cnn2-c1ccccc1)/c1cccnc1	54
COc1ccc(CCN2CCC(Nc3nc4ccccc4n3Cc3ccc(F)cc3)CC2)cc1	20*!
COc1ccccc1-n1ncc2c(C(C)C)nnc(SCc3ccccn3)c21	61
NC[C@H]1O[C@H](OC2[C@@H](N)C[C@@H](N)[C@H](O)[C@H]2O[C@@H]2O[C@H](CO)[C@@H](O)[C@H]2O)[C@H](N)[C@@H](O)[C@@H]1O (some centres undefined)	49
OC(c1ccccc1)c1nc2ccccc2[nH]1 (centres undefined)	60
O=[N+]([O-])c1cnc(Sc2ccc(C(F)(F)F)cn2)s1	58
Cc1oc(-c2ccc(Cl)cc2[N+](=O)[O-])cc1C(=O)Nc1ccc(S(N)(=O)=O)cc1	13*
O=C(O)c1cc(O)c2c(c1)[C@@H]([C@@H]1c3cc(C(=O)O)cc(O)c3C(=O)c3c(O[C@H]4O[C@H](CO)[C@@H](O)[C@H](O)[C@H]4O)cccc31)c1cccc(O[C@H]3O[C@H](CO)[C@@H](O)[C@H](O)[C@H]3O)c1C2=O	34*
COC(=O)c1sc(-c2ccccc2)cc1NC(=O)c1ccccc1I	61
COC(=O)c1ccccc1OC1OC(CO)C(O)C(O)C1O (centres undefined)	61
O=C(Nc1nnc(-c2ccc(F)cc2)s1)c1cccc(Br)c1	57
Cc1c(Cl)ccc2sc(N(CCCn3ccnc3)C(=O)COc3ccccc3)nc12	71
Cc1cc(O)c2c(CN3CCN(Cc4ccc5c(c4)OCO5)CC3)cc(=O)oc2c1	53
CCOC(=O)c1ccc(N=Cc2cc(Cl)cc(Cl)c2O)cc1	24*
N#C/C(=N/Nc1ccccc1Cl)S(=O)(=O)c1ccc(Cl)cc1	44
SMILES	RMI FANCM FP
O=C(NCCn1nc(-c2cccnc2)ccc1=O)Nc1ccc2c(c1)OCO2	66
COc1ccc(S(=O)(=O)Nc2cc(-c3c(O)ccc4ccccc34)c(O)c3ccccc23)cc1	58
NC(=O)c1ccccc1NC(=O)Cn1cnc(-c2ccccc2)cc1=O	70
COc1ccc(-c2c3c(nc4sc(C(=O)Nc5ccc(Cl)cc5)c(N)c24)CC(C)(C)CC3=O)cc1	90
O=C(CCCSc1ccc(NC(=O)c2ccc(F)cc2)nn1)NCC1CCCO1 (centres undefined)	65
CCOC(=O)c1ccc(N/C=C(\C#N)C(=O)Nc2cccc(Cl)c2)cc1	98
O=S(=O)(CCl)N1CCCCC1	59
Cc1c2c(n3c(nc4ccccc43)c1C#N)SCC2	24*
Cc1cc(Oc2nc(NCCSC(C)(C)C)nc(Oc3cc(C)c(Cl)c(C)c3)n2)cc(C)c1Cl	53
COc1cc(OC)cc(C(=O)Nc2nc(-c3ccc(Cl)cc3Cl)cs2)c1	84
COc1ccc(C2=NN(C(=O)CSc3cn(Cc4ccc(Br)cc4)c4ccccc34)C(c3ccc(C)cc3)C2)cc1 (centres undefined)	64
CS(=O)(=O)c1ccc(CC(=O)Nc2nnc(C3CCCO3)o2)cc1 (centres undefined)	56
NC(=O)NC(=O)Cc1nc2ccccc2s1	53
Cc1ccc(C=Nc2sc(C)c(C)c2C#N)s1	62
COc1ccc(-c2nn(-c3ccccc3)cc2/C=C2\SC(=O)NC2=S)cc1	27*
CCOc1cc2c(c([N+](=O)[O-])c1)NC(=O)CS2	69
COc1ccccc1CCNC(=O)c1cc(-c2ccco2)nc2c1c(C)nn2C1CCS(=O)(=O)C1 (centres undefined)	78
N#Cc1c(N)nc(SCC(=O)c2ccc(O)c(O)c2)c(C#N)c1-c1ccc(OCc2ccccc2)cc1	14*
O=C(Cc1cc(F)cc(F)c1)Nc1ccc(Cl)cc1	54
Nc1c(C(=O)N2CCOCC2)sc(=S)n1-c1ccccc1F	64
Cc1cc(F)ccc1S(=O)(=O)NCC1CCN(C2CCCC2)CC1	78
Cc1ccc(-n2nnc3c(SCC(=O)N4CCCc5ccccc54)ncnc32)cc1	62
CC(C)C(=O)Nc1ccc(SCc2ccccc2)nn1	65
CN(C)CCOC(=O)CCN1C(=O)/C(=C/c2c(Cl)cccc2Cl)SC1=S	57
O=C(NCc1ccc2[nH]c3c(c2c1)CCCC3)c1ccc(C(F)(F)F)cc1	43
SMILES	RMI FANCM FP
O=C(c1ccco1)N1CCN(C(=O)c2cc3cc(Cl)cc(Cl)c3oc2=O)CC1	58
COc1cc2c3cc1Oc1cc(ccc1O)O[C@H]1c4c(cc(OC)c(O)c4Oc4ccc(cc4)C[C@@H]3N(C)CC2)CCN1C	57
COc1ccc(C(=O)N2CCC(C(=O)O)CC2)cc1OC	54
O=C(CSc1ccc2nnc(CCNS(=O)(=O)c3ccccc3)n2n1)Nc1ccc([N+](=O)[O-])cc1	59
COc1ccc(S(=O)(=O)C(CNC(=O)c2c(F)cccc2Cl)c2ccco2)cc1 (centres undefined)	58
CC(=O)N1CCc2ccc(NC(=O)c3c(-c4ccccc4Cl)noc3C)cc21	66
CC1(C)CC(=O)c2c(nc3sc(C(=O)NCC4CCCO4)c(N)c3c2-c2ccccc2)C1 (centres undefined)	53
COc1cccc(OC)c1C(=O)N[C@@H]1C(=O)N2[C@@H]1SC(C)(C)[C@@H]2C(=O)O	67
Cc1cc(OCC(=O)NCCCn2nc(-c3ccncc3)ccc2=O)ccc1Cl	68
N#Cc1c(N)c(C#N)c2c(c1-c1ccco1)Cc1ccccc1-2	12*
O=C(Nc1c(F)cccc1F)N1CCn2cccc2C1c1cccnc1 (centres undefined)	53
COc1ccc(Cl)cc1S(=O)(=O)Nc1ccc2c(c1)CC(=O)N2	55
Nc1ccc(C(=O)O)c2c(C(=O)O)cccc12	19*
Cc1ccc(C(C)C)c(OCC(=O)N=Nc2c(O)[nH]c3ccc([N+](=O)[O-])cc23)c1	11*
Cc1cc(NC(=O)c2c(F)cccc2F)n(-c2nc3c(cnn3-c3cccc(C)c3C)c(=O)[nH]2)n1	66

From PubChem BioAssay
